Laboratory results: PubChem BioAssay AID1220 (Sanford-Burnham Center for Chemical Genomics, 2008)
Hit rate of the full screen: of about 190,000 compounds, about 1,300 (0.68%) were called active. This is one part of a sample in which actives are shown more often than they occur. Cut-off read from the data, not from the text of the source: active = inhibition above about 50%; inactive = the rest.

biological target: Mannose-6-phosphate isomerase (Homo sapiens) (UniProt P34949); assay: MPI inhibition at elevated mannose 6-phosphate – biochemical, fluorescence intensity, high mannose 6-phosphate, primary screen (AID 1220); details: recombinant PMI enzyme, coupled fluorescence intensity; at 20 µM; active compounds read high
Sequence (P34949 whole entry, looked up): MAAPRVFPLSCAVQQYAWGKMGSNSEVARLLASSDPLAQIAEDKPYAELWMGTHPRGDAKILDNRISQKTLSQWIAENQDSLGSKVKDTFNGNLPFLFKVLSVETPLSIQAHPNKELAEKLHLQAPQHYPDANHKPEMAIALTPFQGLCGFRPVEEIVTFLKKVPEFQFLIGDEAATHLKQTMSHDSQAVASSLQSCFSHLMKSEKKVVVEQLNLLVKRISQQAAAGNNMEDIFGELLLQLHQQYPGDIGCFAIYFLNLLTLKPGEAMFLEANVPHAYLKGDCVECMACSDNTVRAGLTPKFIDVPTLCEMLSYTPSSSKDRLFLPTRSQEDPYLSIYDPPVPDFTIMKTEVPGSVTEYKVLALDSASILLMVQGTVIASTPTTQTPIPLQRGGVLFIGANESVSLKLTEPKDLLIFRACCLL

| SMILES | inhibition |
| --- | --- |
| CC1OC(Nc2ccc(N=Nc3ccccc3)cc2)C(O)C(O)C1O (stereo unspecified) | 8.3% (inactive) |
| Cc1ccc(C)c(C(=O)COc2ccc(C)nc2[N+](=O)[O-])c1 | 18.4% (inactive) |
| COC(=O)C1=C(C)NC(C)=C(C(=O)OC)C1c1ccccc1[N+](=O)[O-] | 79.4% (active) |
| Cc1cc(C(=O)C(=O)O)c(C)n1-c1ccc(Cl)c(Cl)c1 | -3% (inactive) |
| Cc1ccc2cc(CN(Cc3ccccc3)Cc3nnnn3C3CCCC3)c(=O)[nH]c2c1 | 5.3% (inactive) |
| O=C(Nc1cccn(Cc2c(F)cccc2Cl)c1=O)NC1CCCCC1 | 17.3% (inactive) |
| CCOC(=O)C1=C(C)Nc2ncnn2C1c1ccccc1F (stereo unspecified) | -19.1% (inactive) |
| O=C(CCCNC(=O)/C(=C\c1ccc(F)cc1)NC(=O)c1ccccc1)OCc1ccccc1 | 3.3% (inactive) |
| Cc1nn(-c2ccccc2)c(Cl)c1/C=N/NC(=O)c1cccnc1 | -3.1% (inactive) |
| CCN(CC)c1ccc(NC(=S)NC(=O)Cc2ccccc2)cc1 | 50.1% (active) |
| CC1(C)Cc2ccccc2C(/C(=N/O)C(N)=O)=N1 | 5.1% (inactive) |
| CCOC(=O)c1cccc(-c2ccc(C=O)o2)c1 | 7.1% (inactive) |
| Cc1ccc(S(=O)(=O)N2CCN(Cc3nc4ccccc4[nH]3)CC2)cc1C | -2.8% (inactive) |
| COc1ccc(/C=C/C(=O)c2ccc(OC)cc2OC)c(OC)c1 | 9.4% (inactive) |
| Nc1ccc(Nc2ccccc2N)cc1 | 52.9% (active) |
| COc1cccc(-n2c(N)c(C#N)c3ccc([N+](=O)[O-])cc3c2=O)c1 | 16.8% (inactive) |
| CCOC(=O)Cn1cc(C(=O)c2cccs2)c2ccccc21 | 5.6% (inactive) |
| COc1ccc(/C=N\NC(=O)C2C(=O)NCC2c2ccccc2)cc1O (stereo unspecified) | 8.9% (inactive) |
| Cc1c(/C=N\NC(=O)c2ccc(F)cc2)cnn1C | 9.7% (inactive) |
| O=C(N/N=C\c1ccc(-c2ccccc2[N+](=O)[O-])o1)C1COc2cc3ccccc3cc2O1 (stereo unspecified) | 65.2% (active) |
| CCOc1ccccc1/C=N/NC(=O)c1cccc(S(=O)(=O)N(CC)CC)c1 | 5.1% (inactive) |
| Cc1cc(O)ccc1N=Cc1c(C(F)(F)F)[nH][nH]c1=O | 62.2% (active) |
| N#CC1=C(N)C(C#N)(C#N)C(c2ccc[nH]2)C2CCCC=C12 (stereo unspecified) | 35.1% (inactive) |
| Nc1cc(=O)[nH]c(SCc2nnc(-c3ccccc3)o2)n1 | -0.3% (inactive) |
| COc1ccc(/C=C(\C#N)C(=O)c2c(C)[nH]c3ccccc23)cc1OC | 8.5% (inactive) |
| CCCCc1ccc(-n2nnnc2SCC(=O)Nc2cc(OC)c([N+](=O)[O-])cc2C)cc1 | 10.1% (inactive) |

| SMILES | inhibition |
| --- | --- |
| Cc1cc(C)c(S(=O)(=O)/N=C2/C=C(SCC(=O)O)C(=O)c3ccccc32)cc1C | -32.3% (inactive) |
| CCN(CC(=O)NC1CCS(=O)(=O)C1)C(=O)/C=C/c1cccs1 (stereo unspecified) | -0.6% (inactive) |
| COc1ccccc1N1CSC2=C(C#N)C(c3ccc(SC)cc3)CC(=O)N2C1 (stereo unspecified) | 7.1% (inactive) |
| COc1ccccc1C(=O)Nc1cc2cc(Cl)ccc2oc1=O | -8% (inactive) |
| CCSc1nc(C(F)(F)F)cc(=O)n1-c1ccccc1 | -9.6% (inactive) |
| CN(C)C(=O)c1cn(-c2ccccc2)nc1-c1cccs1 | -7.1% (inactive) |
| C=CCOc1c(Br)cc(CNc2ccc(NC(=O)C(C)C)cc2)cc1OCC | 22.7% (inactive) |
| COC(=O)c1nc2ccc(N3CCOCC3)cc2c(C)c1C(=O)OC | 64.4% (active) |
| O=C(O)C1=C[C@@H](c2ccc(Br)cc2)C[C@@H](OCc2ccc(CO)cc2)O1 | -16.7% (inactive) |
| Cc1noc(C)c1COC(=O)CNC(=O)c1cccc(F)c1 | -11.8% (inactive) |
| CCN1CCN(C(=O)C(C)Nc2ccc(OC)cc2OC)CC1 (stereo unspecified) | 58.6% (active) |
| COc1ccccc1N1CCN(Cc2ccc(OC)c(OC)c2OC)CC1 | -2.8% (inactive) |
| COc1ccc(/C=N/NS(C)(=O)=O)c(OC)c1 | 8.2% (inactive) |
| CCOC(=O)N/N=C/c1ccc(N(CC)CC)cc1O | 53.3% (active) |
| CC1=C(C)/C(=N\OS(=O)(=O)c2ccccc2)C=CC1=O | 49% (inactive) |
| CC1CN(C)C(C)C/C1=N\Oc1ccc([N+](=O)[O-])cc1 (stereo unspecified) | -6.4% (inactive) |
| COCCCNC(=S)Nc1cccc2ncccc12 | 54.4% (active) |
| O=C(N/C(=C\c1ccco1)C(=O)N1CCCC1)c1cccs1 | 8.5% (inactive) |
| CCCC(=O)Nc1nnc(C2CCCO2)s1 (stereo unspecified) | 17.6% (inactive) |
| COc1ccc(N=c2sc3ccccc3n2C)cc1 | 0.4% (inactive) |
| COc1cccc(-n2c(Cc3cc(=O)[nH]c(=O)[nH]3)nnc2SCC(=O)N2CCC(C)CC2)c1 | 3.3% (inactive) |
| O=c1c(-c2nnc(SCc3ccc(Cl)cc3Cl)o2)cccn1Cc1ccccc1 | 7.2% (inactive) |
| Cc1ccc(Oc2c(F)c(F)nc(N3CCCC3)c2F)cc1 | 32.2% (inactive) |
| [O-]/C(=C(\C(=S)Nc1cccc2ccccc12)[n+]1ccccc1)c1cccs1 | 65.7% (active) |
| CC1CCCC(NC(=O)CC2Nc3ccccc3NC2=O)C1C (stereo unspecified) | -4.1% (inactive) |
| CCOc1c(O)ccc(C2NC(=O)N(C)C(C)=C2C(=O)OC)c1[N+](=O)[O-] (stereo unspecified) | 60.2% (active) |

| SMILES | inhibition |
| --- | --- |
| COc1cc(C2CC(=O)NC3=C2C(=O)CC(C)(C)C3)ccc1O (stereo unspecified) | 4.3% (inactive) |
| O=C(NCc1ccccn1)C(=O)NCC(c1ccco1)N1CCOCC1 (stereo unspecified) | -8.8% (inactive) |
| Cc1cc(NC(=O)c2ccco2)ncc1NC(=O)CCc1ccccc1 | 34.9% (inactive) |
| O=C(Nc1ccc([N+](=O)[O-])cc1)Nc1ccc(N2CCOCC2)c2nonc12 | 57.9% (active) |
| Oc1ccc(/C=N/NC(=S)Nc2cccnc2)cc1O | 6.3% (inactive) |
| Cc1nc2ccccc2c(=O)n1/N=C/c1c(O)ccc2ccccc12 | 17.6% (inactive) |
| CCS(=O)(=O)N1CCN(S(=O)(=O)c2ccccc2)CC1 | 1.8% (inactive) |
| CC(=O)NC(c1ccc(Cl)cc1)c1c(O)ccc2ccc(O)cc12 (stereo unspecified) | 69.9% (active) |
| CC1CCCC(NC(=O)COC(=O)CSc2ccc3ccccc3c2)C1C (stereo unspecified) | 7.7% (inactive) |
| COc1ccc(-c2cc(CNC(=O)CN3CCN(C)CC3)on2)cc1 | 20.4% (inactive) |
| CCC(=O)Nc1ccc(N2CCN(S(C)(=O)=O)CC2)cc1 | 3.4% (inactive) |
| Cc1ccc(N2C(=O)C(O)(C(F)(F)F)C3=C2CC(C)(C)CC3=O)cc1C (stereo unspecified) | -10% (inactive) |
| Cc1ccc(OCC(=O)N/N=C\c2cn(C)c3ccccc23)c([N+](=O)[O-])c1 | 14% (inactive) |
| CN1/C(=C/c2cc[n+](C)c3ccccc23)C=Cc2ccccc21 | 58% (active) |
| Cc1ccc(-c2ccc(=O)n(CC(=O)NCCN3CCCCC3C)n2)cc1 (stereo unspecified) | 60.7% (active) |
| Cc1ccc(NC(=O)CSc2nnc(C(F)(F)F)n2C)cc1[N+](=O)[O-] | 2.1% (inactive) |
| CCNc1nc(NC(C)C)nc(N(n2cnnc2)S(=O)(=O)c2ccc(C)cc2)n1 | 5.3% (inactive) |
| COc1ccc2nc(N3CCC(C)CC3)c(C#N)cc2c1 | -5.3% (inactive) |
| CSCCC(NS(=O)(=O)/C=C/c1ccccc1)C(=O)O (stereo unspecified) | -6.2% (inactive) |
| COC1CCCN(Cc2cn(C)nc2-c2ccc(Oc3ccccc3)cc2)C1 (stereo unspecified) | 8.1% (inactive) |
| CCOc1cc(NC(=S)NCC2CCCO2)c(OCC)cc1NC(=O)c1ccc(F)cc1 (stereo unspecified) | 54.9% (active) |
| CCOc1ccccc1NC(=O)c1ccc2nccnc2c1 | 14.2% (inactive) |
| C/C(=N\NC(=O)CNc1cccc2ccccc12)c1ccc(Br)s1 | 52% (active) |
| O=C(Cc1ccccc1)N/N=C/c1cccs1 | 4.5% (inactive) |
| CC(C)(C)c1csc(NC(=O)Nc2ccccc2)n1 | 7.8% (inactive) |
| Cc1ccc(NC(=O)c2ccco2)c(NC(=O)C2CCCO2)c1 (stereo unspecified) | 11.8% (inactive) |

| SMILES | inhibition |
| --- | --- |
| COc1ccc(N2CCN(/C(=N\S(=O)(=O)c3ccc(C)cc3)Nc3nc(C)cc(C)n3)CC2)cc1 | -1.1% (inactive) |
| CN(c1ccc(O)cc1)c1nc(-c2ccccc2)cs1 | 25.1% (inactive) |
| CN(C)c1nc(Oc2ccc(=O)[nH]n2)nc(N2CCCCC2)n1 | -0.1% (inactive) |
| O=C(NC1CCCCC1)c1ccc(NS(=O)(=O)c2cccc3cccnc23)cc1 | -3.4% (inactive) |
| O=C(NC(=S)Nc1cccc2ncccc12)c1ccco1 | 7.2% (inactive) |
| CC1(C)Cc2c(ccc3ccccc23)C2=C(C(=O)N3CCCC3)C(=O)C(=O)N21 | 56% (active) |
| CC[n+]1ccc(C)c2cc(P(=O)(c3ccccc3)c3ccccc3)ccc21 | 18.4% (inactive) |
| COc1ccc2c(c1)Cc1sc(NC(=O)c3cccnc3)nc1-2 | 64.2% (active) |
| CCCc1nc2c(sc3nc4c(cc32)COC(C)(C)C4)c(=O)n1CCN(C)C | 50.8% (active) |
| Cc1ccc(-c2nc(C)sc2CC(=O)OCC(=O)Nc2cccc([N+](=O)[O-])c2)cc1 | -5.6% (inactive) |
| O=c1oc2c(CN3CCOCC3)c(O)ccc2c2c1CCC2 | 14.1% (inactive) |
| CC1=CC(=O)C(C(C)C)=C/C1=N\OC(=O)c1cccc2nc(C)oc12 | 9.2% (inactive) |
| COc1cc2c(cc1OC)C1=C(C#N)CN(C3CCCCC3)CN1CC2 | 32.8% (inactive) |
| COc1cccc(C2=NOC(C(=O)NC(C)C)C2)c1 (stereo unspecified) | 3.6% (inactive) |
| O=C(O)C1CC=CCC1C(=O)NCCc1csc(-c2ccccc2)n1 (stereo unspecified) | -17.1% (inactive) |
| CN(C)/C=C/C(=O)c1cnc(-c2ccc(Cl)cc2)s1 | 0.9% (inactive) |
| CCc1ccc(NC(=S)N2CCCCCCC2)cc1 | -7.1% (inactive) |
| CCn1cc([N+](=O)[O-])c(C(=O)NCc2ccc(Cl)cc2)n1 | -5% (inactive) |
| Cc1ccc(C=Nc2cccnc2N)cc1 | 63.2% (active) |
| CCn1c(SCC(=O)N/N=C/C=C/c2ccco2)nnc1-c1ccc(OC)cc1 | 52.6% (active) |
| CC1CCCCC1NCc1cccc([N+](=O)[O-])c1 (stereo unspecified) | 2.2% (inactive) |
| COc1ccc(Oc2ccccc2C#N)cc1 | 4.7% (inactive) |
| CCOc1cc(CNc2ccc(N3CCOCC3)cc2)cc(Br)c1OCC | 14.8% (inactive) |
